# Records with an inconclusive call do not appear. Entries that show only a call come without a potency. A number with no mark means an inactive call. Active and inactive are the calls of the source. Calls follow the shape of the dose curve; as a rule, active = well fitted curve in the direction sought with a large enough effect; inconclusive = small, poorly fitted or top-dose-only effect, or another doubt; inactive = no such curve, though single readings can be large; an effect the other way counts as inactive or inconclusive.
# What was measured:
# [1] = Quantitative highthroughput screen to assess conditional lethalithy of NOMO1 cells grown in RPMI1640 with untreated serum (RPMI+s) (AID 1963876); also: nearly all actives have a fitted effect of over 35% in size
# How it was run: (§1)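 Each medium arm—HPLM with 10% dialyzed FBS, or RPMI1640 with 5 mM glucose and 10% untreated or dialyzed FBS—was screened against an 11-point, 3-fold compound titration for 48 h at 37 °C, with CellTiter-Glo luminescence as endpoint.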
# [2] = Quantitative highthroughput screen to assess conditional lethalithy of P12 Ichikawa cells grown in Human Plasma-Like Medium with dialyzed fetal bovine serum (HPLM+ds) (AID 1963879); details: Potency: viability; also: nearly all actives have a fitted effect of over 35% in size; as to viability: series mostly up to about 46 µM
# How it was run: as §1
# [3] = Quantitative highthroughput screen to assess conditional lethalithy of P12 Ichikawa cells grown in RPMI1640 with dialyzed fetal bovine serum (RPMI+ds) (AID 1963880); details: Potency: P12-Ichikawa viability; also: nearly all actives have a fitted effect of over 35% in size
# How it was run: as §1
# [4] = Quantitative highthroughput screen to assess conditional lethalithy of SEM cells grown in Human Plasma-Like Medium with dialyzed fetal bovine serum (HPLM+ds) (AID 1963882); also: nearly all actives have a fitted effect of over 35% in size; as to viability: series mostly up to about 46 µM
# How it was run: as §1
# [5] = Quantitative highthroughput screen to assess conditional lethalithy of P12 Ichikawa cells grown in RPMI1640 with untreated serum (RPMI+s) (AID 1963881); details: Potency: viability; also: nearly all actives have a fitted effect of over 35% in size; as to viability: series mostly up to about 46 µM
# How it was run: as §1
# [6] = Quantitative highthroughput screen to assess conditional lethalithy of SEM cells grown in RPMI1640 with unreated serum (RPMI+s) (AID 1963883); also: nearly all actives have a fitted effect of over 35% in size
# How it was run: as §1
# [7] = Quantitative highthroughput screen to assess conditional lethalithy of SEM cells grown in RPMI1640 with dialyzed fetal bovine serum (RPMI+ds) (AID 1963884); also: nearly all actives have a fitted effect of over 35% in size; as to viability: series mostly up to about 46 µM
# How it was run: as §1
# [8] = Cellular viability qHTS for adrenocortical cancer (ACC) cell line NCI-H295R (AID 1963990); also: nearly all actives have a fitted effect of over 60% in size
# How it was run: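 Luminescent ATP read-out (CellTiter-Glo, 20 min RT) after 48 h drug exposure of NCI-H295R cells; a titration up to 46 uM final. Data normalized to doxorubicin (100% inhibition) and DMSO (0%); 4-parameter fit gives IC50, max response.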
# [9] = Cellular viability qHTS for adrenocortical cancer (ACC) cell line SW-13 (AID 1963989); details: SW-13 ACC cells viability, CellTiter-Glo, 48 h; activity (max response): hits give low values; also: nearly all actives have a fitted effect of over 65% in size;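 as to activity (max response): cells grown in serum-free medium with ITS supplement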
# How it was run: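 SW-13 cells in ITS-supplemented serum-free DMEM were plated overnight, then exposed for 48 h at 37C to compound titrations (up to 46 uM final). Viability was read by CellTiter-Glo luminescence; four-parameter logistic fits gave IC50 and efficacy.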
# Potency is read from the fitted curve at half-maximal effect.
structure (smiles),measurement,setting,value
O=c1c(-c2ccc(O)cc2)coc2cc(O[C@@H]3O[C@H](CO)[C@H](O)[C@H](O)[C@H]3O)ccc12,Potency,[1],inactive
same,Potency,[2],inactive
same,Potency,[3],inactive
same,Potency,[4],14800 nM (active)
COc1cc2nc(-c3ccc(N4CCN(C)CC4)cc3)nc(NCCN3CCOCC3)c2cc1OC,Potency,[1],1660 nM (active)
same,Potency,[2],5260 nM (active)
same,Potency,[3],2640 nM (active)
same,Potency,[5],2960 nM (active)
same,Potency,[4],166 nM (active)
same,Potency,[6],469 nM (active)
same,Potency,[7],372 nM (active)
same,Potency,[8],3550 nM (active)
CCc1cc(C(C)=NOCc2ccc(C3CCCCC3)c(C(F)(F)F)c2)ccc1CN1CC(C(=O)O)C1,Potency,[1],8330 nM (active)
same,Potency,[2],8330 nM (active)
same,Potency,[3],7430 nM (active)
same,Potency,[5],9350 nM (active)
same,Potency,[6],13200 nM (active)
CC[C@]12C=CCN3CC[C@@]4(c5cc([C@@]6(C(=O)OC)C[C@H]7C[C@@H](C(C)(F)F)CN(Cc8c6[nH]c6ccccc86)C7)c(OC)cc5N(C)[C@H]4[C@@](O)(C(=O)OC)[C@H]1OC(C)=O)[C@@H]32,Potency,[1],33.2 nM (active)
same,Potency,[2],37.2 nM (active)
same,Potency,[3],74.3 nM (active)
same,Potency,[4],29.6 nM (active)
same,Potency,[6],18.7 nM (active)
same,Potency,[7],33.2 nM (active)
C=CC(=O)Nc1cc(NC(=O)c2ccc(C)c(NC(=O)c3ccno3)c2)cc(C(F)(F)F)c1,Potency,[1],inactive
same,Potency,[2],inactive
same,Potency,[4],inactive
same,Potency,[6],inactive
Cc1ccc(O)c(C(CCN(C(C)C)C(C)C)c2ccccc2)c1 (centres undefined),Potency,[1],inactive
same,Potency,[2],inactive
same,Potency,[5],inactive
same,Potency,[4],inactive
same,Potency,[6],inactive
same,Potency,[7],inactive
same,activity (max response),[9],1.99%
same,Potency,[8],inactive
Nc1ccc(-c2ccc3ncc4ccc(=O)n(-c5cccc(C(F)(F)F)c5)c4c3c2)cn1,Potency,[1],83.3 nM (active)
same,Potency,[2],148 nM (active)
same,Potency,[9],708 nM (active)
same,Potency,[8],126 nM (active)
N#CC(=Cc1ccc(O)c(O)c1)C(=O)NCc1ccccc1,Potency,[1],inactive
same,Potency,[6],20900 nM (active)
CC(=O)C1=C(O)C=C2Oc3c(C(C)=O)c(O)c(C)c(O)c3C2(C)C1=O (centres undefined),Potency,[1],296 nM (active)
same,Potency,[2],1480 nM (active)
same,Potency,[5],1320 nM (active)
same,Potency,[6],inactive
COc1ccc(Nc2nccc(NCCO)n2)cc1,Potency,[1],inactive
same,Potency,[2],inactive
same,Potency,[3],inactive
same,Potency,[5],inactive
same,Potency,[4],inactive
same,Potency,[6],inactive
same,Potency,[7],inactive
same,Potency,[8],inactive
COc1ccc(CCC(=O)c2c(O)cc(O[C@@H]3O[C@H](CO)[C@@H](O)[C@H](O)[C@@H]3O[C@@H]3O[C@@H](C)[C@H](O)[C@@H](O)[C@@H]3O)cc2O)cc1O,Potency,[1],13200 nM (active)
same,Potency,[3],inactive
same,Potency,[5],inactive
same,Potency,[4],inactive
same,Potency,[6],inactive
same,Potency,[7],inactive
COc1cc(C(C)=O)ccc1OCCCN1CCC(c2noc3cc(F)ccc23)CC1,Potency,[1],inactive
same,Potency,[2],inactive
same,Potency,[3],inactive
same,Potency,[5],inactive
same,Potency,[4],inactive
same,Potency,[7],inactive
same,Potency,[8],inactive
C=C1C(=O)OC2C=C(C)CCC=C(C)CCC12 (centres undefined),Potency,[1],inactive
same,Potency,[7],23500 nM (active)
CCC(=C(c1ccccc1)c1ccc(OCCN(C)C)cc1)c1ccccc1,Potency,[1],inactive
same,Potency,[2],inactive
same,Potency,[5],inactive
same,Potency,[4],23500 nM (active)
COC[C@@H](c1ccc(C(F)(F)F)cc1)N1CCN(C2(C)CCN(C(=O)c3c(C)ncnc3C)CC2)C[C@H]1C,Potency,[1],2350 nM (active)
same,Potency,[2],inactive
same,Potency,[3],inactive
same,Potency,[5],inactive
same,activity (max response),[9],-14.2%
FC(F)(F)c1ccc(C=Cc2nc(COc3ccc(CCCCn4ccnn4)cc3)co2)cc1,Potency,[1],2350 nM (active)
same,Potency,[4],inactive
same,Potency,[7],9.3 nM (active)
C[C@@H](O)[C@H]1C(=O)N2C(C(=O)OCOC(=O)C(C)(C)C)=C(SC3CN(C4=NCCS4)C3)[C@H](C)[C@H]12,Potency,[1],inactive
same,Potency,[4],inactive
same,Potency,[7],inactive
CN(C(Cc1ccc(OS(=O)(=O)c2cccc3cnccc23)cc1)C(=O)N1CCN(c2ccccc2)CC1)S(=O)(=O)c1cccc2cnccc12 (centres undefined),Potency,[1],inactive
same,Potency,[3],18700 nM (active)
same,Potency,[5],14800 nM (active)
same,activity (max response),[9],5.6%
same,Potency,[8],inactive
CC=CC[C@@H](C)C(=O)[C@H]1C(=O)N[C@@H](C(C)C)C(=O)N(C)CC(=O)N(C)[C@@H](CC(C)C)C(=O)N[C@@H](C(C)C)C(=O)N(C)[C@@H](CC(C)C)C(=O)N[C@@H](C)C(=O)N[C@H](C)C(=O)N(C)[C@@H](CC(C)C)C(=O)N(C)[C@@H](CC(C)C)C(=O)N(C)[C@@H](C(C)C)C(=O)N1C,Potency,[1],inactive
same,Potency,[6],14800 nM (active)
COc1cc2nccc(Oc3ccc(NC(=O)C4(C(=O)Nc5ccc(F)cc5)CC4)cc3)c2cc1OC,Potency,[1],inactive
same,Potency,[5],20900 nM (active)
same,Potency,[9],12600 nM (active)
same,Potency,[8],10000 nM (active)
CCCCCCCCCCCC1=C(O)C(=O)C=C(O)C1=O,Potency,[1],332 nM (active)
same,Potency,[2],2090 nM (active)
same,Potency,[3],3320 nM (active)
same,Potency,[5],2090 nM (active)
same,Potency,[4],inactive
same,Potency,[6],inactive
same,activity (max response),[9],-2.06%
same,Potency,[8],inactive
COc1cc2c(cc1OC)CN(CCc1ccc(NC(=O)c3cccc4c(=O)c5cccc(OC)c5[nH]c34)cc1)CC2,Potency,[1],4690 nM (active)
same,Potency,[2],1180 nM (active)
same,Potency,[3],2960 nM (active)
same,Potency,[5],3720 nM (active)
same,Potency,[4],4180 nM (active)
same,Potency,[6],1050 nM (active)
same,Potency,[7],935 nM (active)
same,activity (max response),[9],-3.54%
same,Potency,[8],inactive
O=C(O)c1ccc(-c2cc3cccnc3c(-c3ccc4nonc4c3)n2)cc1,Potency,[1],inactive
same,Potency,[2],inactive
same,Potency,[5],inactive
